From article PMC7862700, “An all-to-all approach to the identification of sequence-specific readers for epigenetic DNA modifications on cytosine” come the findings set out here.

What all share (experiment): DAPPL (digital affinity profiling via proximity ligation, sequencing); 10 mM Tris-HCl pH 7.5, 50 mM NaCl, 1 mM DTT, 4% glycerol, room temperature, 30 min; GST-TFs on glutathione beads, 16-mer random dsDNA library, 0.1% formaldehyde crosslink after washing; high values mean tight binding
The target in one assay is T1, FEV (Homo sapiens, UniProt Q99581 1-238).
T1 sequence: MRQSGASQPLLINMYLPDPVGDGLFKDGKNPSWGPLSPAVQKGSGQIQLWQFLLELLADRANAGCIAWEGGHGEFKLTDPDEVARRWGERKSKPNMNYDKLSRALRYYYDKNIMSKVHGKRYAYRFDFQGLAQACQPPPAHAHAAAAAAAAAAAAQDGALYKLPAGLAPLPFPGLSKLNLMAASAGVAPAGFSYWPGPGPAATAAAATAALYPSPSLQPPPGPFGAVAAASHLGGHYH
Particulars: protein: recombinant; tags: N-terminal GST; dsDNA, one strand shown. The essentials:
(§1)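 Binding signal is given per hexamer as its read frequency for a factor divided by its frequency in the tag-only sample. GST-fused human transcription factors were expressed in yeast, captured on glutathione beads, barcoded with DNA and pooled with that sample, then incubated with 200 nmole of a 16-mer random double-stranded DNA library in Tris/NaCl/DTT/glycerol buffer for 30 min at room temperature. The pools were then washed, crosslinked, proximity-ligated, amplified by PCR and sequenced on an Illumina NextSeq500.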

The next assay concerns the target ETV5 (Homo sapiens, UniProt P41161 1-510). The conditions noted are these: protein: recombinant; tags: N-terminal GST; dsDNA, one strand shown. The essentials: as §1
In another assay the target is HSF1 (Homo sapiens, UniProt Q00613 1-529). The conditions noted are these: protein: recombinant; tags: N-terminal GST; chain copies: 3; dsDNA, one strand shown. In a few lines:
as §1

The next assay has as its target T2, SPIC (Homo sapiens, UniProt Q8N5J4 1-248).
T2 sequence: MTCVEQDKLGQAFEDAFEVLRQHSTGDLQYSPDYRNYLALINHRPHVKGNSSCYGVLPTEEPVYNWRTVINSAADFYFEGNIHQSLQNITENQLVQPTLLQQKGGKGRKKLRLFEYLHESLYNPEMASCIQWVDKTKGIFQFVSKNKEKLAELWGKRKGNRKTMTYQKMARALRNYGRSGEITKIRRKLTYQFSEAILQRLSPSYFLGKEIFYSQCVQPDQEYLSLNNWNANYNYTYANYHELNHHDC
Particulars: protein: recombinant; tags: N-terminal GST; dsDNA, one strand shown. The essentials: as §1

The target of the next assay is ELF4 (Homo sapiens, UniProt Q99607 1-663). The conditions noted are these: protein: recombinant; tags: N-terminal GST; dsDNA, one strand shown. The essentials:
as §1

The next assay has as its target T3, ELK4 (Homo sapiens, UniProt P28324-2 1-405).
T3 sequence: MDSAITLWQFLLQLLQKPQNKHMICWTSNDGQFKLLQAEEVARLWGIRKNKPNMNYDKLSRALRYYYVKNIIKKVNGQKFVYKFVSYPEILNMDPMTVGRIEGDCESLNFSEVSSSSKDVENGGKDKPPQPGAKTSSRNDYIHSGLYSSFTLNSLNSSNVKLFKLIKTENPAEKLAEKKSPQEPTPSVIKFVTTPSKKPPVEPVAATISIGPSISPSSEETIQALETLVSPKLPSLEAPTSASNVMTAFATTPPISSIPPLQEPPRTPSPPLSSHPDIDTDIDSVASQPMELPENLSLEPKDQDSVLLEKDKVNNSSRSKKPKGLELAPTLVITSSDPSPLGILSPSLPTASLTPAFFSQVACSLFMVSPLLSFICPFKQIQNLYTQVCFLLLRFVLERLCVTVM
The conditions noted are these: protein: recombinant; tags: N-terminal GST; dsDNA, one strand shown. The essentials: as §1

A further assay concerns the target T4, ETV2 (Homo sapiens, UniProt O00321 1-342).
T4 sequence: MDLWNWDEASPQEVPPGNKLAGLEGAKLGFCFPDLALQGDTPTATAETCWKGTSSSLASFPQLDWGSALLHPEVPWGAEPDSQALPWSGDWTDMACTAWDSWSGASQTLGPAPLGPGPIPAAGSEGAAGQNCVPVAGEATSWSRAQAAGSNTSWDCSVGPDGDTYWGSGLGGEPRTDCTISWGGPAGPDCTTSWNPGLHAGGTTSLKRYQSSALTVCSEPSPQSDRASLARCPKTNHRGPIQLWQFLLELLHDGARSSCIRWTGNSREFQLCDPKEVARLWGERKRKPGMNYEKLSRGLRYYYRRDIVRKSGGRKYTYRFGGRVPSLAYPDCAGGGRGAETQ
Particulars: protein: recombinant; tags: N-terminal GST; dsDNA, one strand shown. In a few lines:
as §1

A further assay deals with T5, ELF3 (Homo sapiens, UniProt P78545 1-371).
T5 sequence: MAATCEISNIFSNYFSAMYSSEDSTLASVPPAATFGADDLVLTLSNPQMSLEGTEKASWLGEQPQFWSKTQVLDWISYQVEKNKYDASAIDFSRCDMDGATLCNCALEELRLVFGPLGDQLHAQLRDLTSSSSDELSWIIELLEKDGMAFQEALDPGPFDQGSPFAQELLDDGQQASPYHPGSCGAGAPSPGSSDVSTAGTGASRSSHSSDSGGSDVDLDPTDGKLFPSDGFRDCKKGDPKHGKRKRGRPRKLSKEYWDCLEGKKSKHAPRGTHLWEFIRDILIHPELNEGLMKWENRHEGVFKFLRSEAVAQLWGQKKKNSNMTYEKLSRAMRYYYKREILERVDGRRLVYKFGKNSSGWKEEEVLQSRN
Particulars: protein: recombinant; tags: N-terminal GST; dsDNA, one strand shown. In a few lines: as §1

For the next assay, the target named is CRX (Homo sapiens, UniProt O43186 1-299). Particulars: protein: recombinant; tags: N-terminal GST; dsDNA, one strand shown. The essentials: as §1
Chain of CRX (O43186 whole entry): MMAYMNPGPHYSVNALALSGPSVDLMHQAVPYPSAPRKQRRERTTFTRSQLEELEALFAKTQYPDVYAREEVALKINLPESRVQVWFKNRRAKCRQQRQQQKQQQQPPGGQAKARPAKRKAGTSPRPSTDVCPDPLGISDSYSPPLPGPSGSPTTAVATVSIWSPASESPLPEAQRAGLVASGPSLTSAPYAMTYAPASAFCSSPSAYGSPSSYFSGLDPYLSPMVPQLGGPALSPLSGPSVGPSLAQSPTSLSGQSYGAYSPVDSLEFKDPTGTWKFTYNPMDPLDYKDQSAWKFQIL
In the next assay the target is ETV1 (Homo sapiens, UniProt P50549 1-477). Particulars: protein: recombinant; tags: N-terminal GST; dsDNA, one strand shown. In a few lines: as §1
Chain of ETV1 (P50549 whole entry): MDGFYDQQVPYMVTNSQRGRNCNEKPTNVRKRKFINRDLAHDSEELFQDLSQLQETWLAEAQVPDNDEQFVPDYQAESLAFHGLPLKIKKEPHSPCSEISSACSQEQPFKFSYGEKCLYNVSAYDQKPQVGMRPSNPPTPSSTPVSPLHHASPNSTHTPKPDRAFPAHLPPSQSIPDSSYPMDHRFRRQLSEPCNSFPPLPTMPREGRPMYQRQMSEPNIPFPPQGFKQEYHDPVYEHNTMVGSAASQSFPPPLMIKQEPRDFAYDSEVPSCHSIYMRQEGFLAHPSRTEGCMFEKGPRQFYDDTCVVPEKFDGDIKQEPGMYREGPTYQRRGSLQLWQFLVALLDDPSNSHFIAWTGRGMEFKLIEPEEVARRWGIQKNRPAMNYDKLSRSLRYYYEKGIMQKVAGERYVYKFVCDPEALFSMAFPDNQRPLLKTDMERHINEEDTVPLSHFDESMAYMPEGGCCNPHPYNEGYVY
Another assay addresses T6, ERF (Homo sapiens, UniProt P50548 1-548).
T6 sequence: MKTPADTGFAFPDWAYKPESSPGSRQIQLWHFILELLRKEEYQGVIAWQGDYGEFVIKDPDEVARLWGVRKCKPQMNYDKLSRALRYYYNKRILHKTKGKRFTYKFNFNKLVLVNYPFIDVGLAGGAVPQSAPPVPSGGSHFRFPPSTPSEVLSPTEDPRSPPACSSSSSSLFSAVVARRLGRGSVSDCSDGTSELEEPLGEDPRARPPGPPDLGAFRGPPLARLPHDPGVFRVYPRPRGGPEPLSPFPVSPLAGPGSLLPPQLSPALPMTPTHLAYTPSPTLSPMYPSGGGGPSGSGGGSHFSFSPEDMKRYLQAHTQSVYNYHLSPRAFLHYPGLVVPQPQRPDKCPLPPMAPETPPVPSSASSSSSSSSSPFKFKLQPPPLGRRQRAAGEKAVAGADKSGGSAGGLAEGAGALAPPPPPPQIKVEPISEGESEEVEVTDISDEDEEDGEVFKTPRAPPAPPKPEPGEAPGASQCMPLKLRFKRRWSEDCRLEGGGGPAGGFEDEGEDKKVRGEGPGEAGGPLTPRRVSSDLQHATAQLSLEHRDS
Particulars: protein: recombinant; tags: N-terminal GST; dsDNA, one strand shown. In a few lines:
as §1

In a further assay the target is T7, ETV3L (Homo sapiens, UniProt Q6ZN32 1-361).
T7 sequence: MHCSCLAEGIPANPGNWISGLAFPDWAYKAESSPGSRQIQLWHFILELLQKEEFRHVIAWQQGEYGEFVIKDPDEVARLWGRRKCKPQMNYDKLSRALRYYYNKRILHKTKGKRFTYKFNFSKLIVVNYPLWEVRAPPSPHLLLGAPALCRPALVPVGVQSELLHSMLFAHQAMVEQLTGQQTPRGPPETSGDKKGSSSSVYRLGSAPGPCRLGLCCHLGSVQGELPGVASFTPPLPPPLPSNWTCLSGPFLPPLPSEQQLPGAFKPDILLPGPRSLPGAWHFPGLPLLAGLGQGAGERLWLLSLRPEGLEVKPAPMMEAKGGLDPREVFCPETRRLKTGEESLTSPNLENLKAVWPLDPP
Particulars: protein: recombinant; tags: N-terminal GST; dsDNA, one strand shown. In a few lines: as §1

The target in the next assay is T8, ETS2 (Homo sapiens, UniProt P15036 1-469).
T8 sequence: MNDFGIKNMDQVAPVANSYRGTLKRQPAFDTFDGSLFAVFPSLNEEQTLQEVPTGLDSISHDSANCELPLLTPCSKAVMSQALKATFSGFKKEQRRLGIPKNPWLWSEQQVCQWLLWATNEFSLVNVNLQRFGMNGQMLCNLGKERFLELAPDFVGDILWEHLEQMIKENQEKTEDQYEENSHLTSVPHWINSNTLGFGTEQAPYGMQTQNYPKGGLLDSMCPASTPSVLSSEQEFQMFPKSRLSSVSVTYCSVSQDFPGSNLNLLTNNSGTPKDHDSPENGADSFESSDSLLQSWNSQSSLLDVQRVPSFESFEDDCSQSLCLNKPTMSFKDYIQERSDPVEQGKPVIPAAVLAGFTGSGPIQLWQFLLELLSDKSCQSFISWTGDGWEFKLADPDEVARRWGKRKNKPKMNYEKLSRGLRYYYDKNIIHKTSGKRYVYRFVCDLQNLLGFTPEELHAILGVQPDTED
Particulars: protein: recombinant; tags: N-terminal GST; dsDNA, one strand shown. In a few lines:
as §1

The target of a further assay is T9, SPDEF (Homo sapiens, UniProt O95238 1-335).
T9 sequence: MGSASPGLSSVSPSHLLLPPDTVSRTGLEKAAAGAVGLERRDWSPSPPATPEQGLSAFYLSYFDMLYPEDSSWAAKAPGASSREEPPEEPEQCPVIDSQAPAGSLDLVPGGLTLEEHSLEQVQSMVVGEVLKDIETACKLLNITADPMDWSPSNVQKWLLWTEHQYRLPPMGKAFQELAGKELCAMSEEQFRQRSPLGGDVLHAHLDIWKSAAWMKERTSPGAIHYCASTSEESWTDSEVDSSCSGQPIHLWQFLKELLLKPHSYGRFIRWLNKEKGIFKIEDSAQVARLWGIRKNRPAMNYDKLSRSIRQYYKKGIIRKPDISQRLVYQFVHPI
The conditions noted are these: protein: recombinant; tags: N-terminal GST; dsDNA, one strand shown. The essentials:
as §1

The next assay addresses T10, ETV7 (Homo sapiens, UniProt Q9Y603 1-341).
T10 sequence: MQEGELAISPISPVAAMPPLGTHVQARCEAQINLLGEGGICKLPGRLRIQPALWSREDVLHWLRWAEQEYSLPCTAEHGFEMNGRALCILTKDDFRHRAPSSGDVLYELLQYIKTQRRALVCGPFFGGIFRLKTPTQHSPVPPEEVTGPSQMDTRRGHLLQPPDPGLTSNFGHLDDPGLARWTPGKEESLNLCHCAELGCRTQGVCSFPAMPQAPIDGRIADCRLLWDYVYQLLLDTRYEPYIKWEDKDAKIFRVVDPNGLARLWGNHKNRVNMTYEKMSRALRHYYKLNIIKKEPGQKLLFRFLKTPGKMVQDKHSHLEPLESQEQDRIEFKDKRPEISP
Particulars: protein: recombinant; tags: N-terminal GST; dsDNA, one strand shown. The essentials:
as §1

Another assay addresses T11, ELF5 (Homo sapiens, UniProt Q9UKW6-2 1-255).
T11 sequence: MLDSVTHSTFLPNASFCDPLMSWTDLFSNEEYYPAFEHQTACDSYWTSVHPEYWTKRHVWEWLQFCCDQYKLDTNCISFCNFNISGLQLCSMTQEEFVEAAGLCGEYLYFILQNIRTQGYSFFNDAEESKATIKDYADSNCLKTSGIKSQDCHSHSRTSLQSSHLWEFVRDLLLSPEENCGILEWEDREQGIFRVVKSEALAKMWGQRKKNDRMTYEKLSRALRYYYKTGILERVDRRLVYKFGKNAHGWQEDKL
The conditions noted are these: protein: recombinant; tags: N-terminal GST; dsDNA, one strand shown. The essentials: as §1

In another assay the target is T12, ETV3 (Homo sapiens, UniProt P41162-2 1-143).
T12 sequence: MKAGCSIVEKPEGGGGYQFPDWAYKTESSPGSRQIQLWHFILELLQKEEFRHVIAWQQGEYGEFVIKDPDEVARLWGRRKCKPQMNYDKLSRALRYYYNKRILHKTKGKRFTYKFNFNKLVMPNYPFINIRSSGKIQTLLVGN
The conditions noted are these: protein: recombinant; tags: N-terminal GST; dsDNA, one strand shown. The essentials:
as §1

For another assay, the target named is ETV6 (Homo sapiens, UniProt P41212 1-452). Particulars: protein: recombinant; tags: N-terminal GST; dsDNA, one strand shown. In a few lines:
as §1

Chain of ETV6 (P41212 whole entry): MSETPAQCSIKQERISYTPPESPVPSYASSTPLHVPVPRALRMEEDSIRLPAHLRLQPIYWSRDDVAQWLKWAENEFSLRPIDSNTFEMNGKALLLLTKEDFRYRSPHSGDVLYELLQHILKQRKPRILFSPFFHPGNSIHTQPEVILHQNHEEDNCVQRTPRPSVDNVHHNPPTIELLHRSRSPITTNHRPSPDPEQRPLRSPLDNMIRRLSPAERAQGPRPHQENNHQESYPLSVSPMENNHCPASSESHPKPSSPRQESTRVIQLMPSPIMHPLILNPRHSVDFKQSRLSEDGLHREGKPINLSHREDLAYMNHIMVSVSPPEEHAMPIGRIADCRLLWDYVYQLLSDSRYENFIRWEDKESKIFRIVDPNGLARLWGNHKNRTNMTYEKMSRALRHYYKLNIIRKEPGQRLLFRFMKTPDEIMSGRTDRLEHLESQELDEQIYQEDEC
Chain of ELF4 (Q99607 whole entry): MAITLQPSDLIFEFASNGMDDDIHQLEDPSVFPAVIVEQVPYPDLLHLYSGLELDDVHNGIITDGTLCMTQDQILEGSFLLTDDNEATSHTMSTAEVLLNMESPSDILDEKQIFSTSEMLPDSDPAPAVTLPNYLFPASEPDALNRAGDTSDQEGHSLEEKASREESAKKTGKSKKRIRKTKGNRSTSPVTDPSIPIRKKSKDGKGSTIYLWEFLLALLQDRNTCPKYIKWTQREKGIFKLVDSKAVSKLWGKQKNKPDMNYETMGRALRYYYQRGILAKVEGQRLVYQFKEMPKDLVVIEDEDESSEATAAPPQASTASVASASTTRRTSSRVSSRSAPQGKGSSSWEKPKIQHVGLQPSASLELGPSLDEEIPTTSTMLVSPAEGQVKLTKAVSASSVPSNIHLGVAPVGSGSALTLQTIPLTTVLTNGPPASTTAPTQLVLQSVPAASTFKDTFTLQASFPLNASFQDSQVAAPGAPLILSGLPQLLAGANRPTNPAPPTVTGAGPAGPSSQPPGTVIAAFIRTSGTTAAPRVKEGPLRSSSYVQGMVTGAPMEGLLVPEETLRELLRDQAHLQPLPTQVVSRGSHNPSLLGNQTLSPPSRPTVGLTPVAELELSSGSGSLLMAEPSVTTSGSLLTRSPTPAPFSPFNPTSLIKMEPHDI
Chain of ETV5 (P41161 whole entry): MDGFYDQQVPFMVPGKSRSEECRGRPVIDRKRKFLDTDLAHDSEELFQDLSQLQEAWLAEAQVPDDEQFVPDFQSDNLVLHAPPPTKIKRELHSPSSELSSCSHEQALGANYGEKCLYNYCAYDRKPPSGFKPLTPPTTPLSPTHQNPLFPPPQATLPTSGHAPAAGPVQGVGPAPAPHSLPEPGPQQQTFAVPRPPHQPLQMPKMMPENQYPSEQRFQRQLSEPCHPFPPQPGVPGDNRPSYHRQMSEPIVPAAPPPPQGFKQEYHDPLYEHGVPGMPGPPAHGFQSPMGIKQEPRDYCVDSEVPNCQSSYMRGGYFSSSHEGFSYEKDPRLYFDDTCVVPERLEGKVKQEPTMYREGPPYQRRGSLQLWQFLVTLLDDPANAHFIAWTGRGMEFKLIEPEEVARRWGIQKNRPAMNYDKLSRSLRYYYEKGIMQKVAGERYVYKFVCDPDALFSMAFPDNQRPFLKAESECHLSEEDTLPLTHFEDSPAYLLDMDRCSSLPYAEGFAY
Chain of HSF1 (Q00613 whole entry): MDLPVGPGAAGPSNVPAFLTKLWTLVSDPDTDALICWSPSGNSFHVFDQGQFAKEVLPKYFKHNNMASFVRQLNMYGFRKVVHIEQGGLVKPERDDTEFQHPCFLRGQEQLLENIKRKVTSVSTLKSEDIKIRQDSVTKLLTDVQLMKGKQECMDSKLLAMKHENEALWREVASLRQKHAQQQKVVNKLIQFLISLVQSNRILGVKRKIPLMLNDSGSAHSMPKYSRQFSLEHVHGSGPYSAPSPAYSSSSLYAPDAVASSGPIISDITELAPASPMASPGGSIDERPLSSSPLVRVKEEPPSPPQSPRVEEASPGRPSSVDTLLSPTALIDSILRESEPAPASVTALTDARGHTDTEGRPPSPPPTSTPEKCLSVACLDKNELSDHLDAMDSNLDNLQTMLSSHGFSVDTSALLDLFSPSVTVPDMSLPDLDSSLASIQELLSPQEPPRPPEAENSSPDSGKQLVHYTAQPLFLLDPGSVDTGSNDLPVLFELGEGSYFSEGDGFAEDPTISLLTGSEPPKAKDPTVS

Take ACGATT: the binding signal with FEV is 1.28 fold enrichment (6-mer frequency, TF over GST control); in the assay with ETV5, 1.36 fold enrichment (6-mer frequency, TF over GST control); with HSF1, 1.69 fold enrichment (6-mer frequency, TF over GST control); with SPIC it was 1.39 fold enrichment (6-mer frequency, TF over GST control); with ELF4, 1.39 fold enrichment (6-mer frequency, TF over GST control); with ELK4, 1.43 fold enrichment (6-mer frequency, TF over GST control). The binding signal with ETV2 is 1.24 fold enrichment (6-mer frequency, TF over GST control); with ELF3 it was 1.31 fold enrichment (6-mer frequency, TF over GST control); with CRX, 1.99 fold enrichment (6-mer frequency, TF over GST control); in the assay with ETV1 it was 1.31 fold enrichment (6-mer frequency, TF over GST control); with ERF, 1.4 fold enrichment (6-mer frequency, TF over GST control); with ETV3L, 1.28 fold enrichment (6-mer frequency, TF over GST control). Also, the binding signal with ETS2 was 1.26 fold enrichment (6-mer frequency, TF over GST control); with SPDEF, 1.27 fold enrichment (6-mer frequency, TF over GST control); in the assay with ETV7 it was 1.28 fold enrichment (6-mer frequency, TF over GST control); with ELF5, 1.24 fold enrichment (6-mer frequency, TF over GST control); with ETV3 it was 1.32 fold enrichment (6-mer frequency, TF over GST control); with ETV6 it was 1.31 fold enrichment (6-mer frequency, TF over GST control).
